Test results: PubChem BioAssay (NCI)
This is part of a sample that, as a whole, favours compounds with a hit. Of some 83,000 tested, about 20% had one in any assay.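 Compound tested at a single concentration for 48 hours in 96-well plates; a percent growth value below 10 was scored as active.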 Activity calls are given as the source filed them.

How the values were obtained:
Assay in all cases: NCI-60 one-dose screen, 48 h (100 = growth as untreated, 0 = no growth, -100 = all killed)
Conditions in all cases: 10 µM
NCI-H23 lung = system: NCI-H23 lung
NCI-H226 lung = system: NCI-H226 lung
NCI-H322M lung = system: NCI-H322M lung
HOP-62 NSCLC = system: HOP-62 NSCLC
NCI-H460 lung = system: NCI-H460 lung
HOP-92 NSCLC = system: HOP-92 NSCLC
NCI-H522 lung = system: NCI-H522 lung
A549/ATCC NSCLC = system: A549/ATCC NSCLC
786-0 renal = system: 786-0 renal
DU-145 prostate = system: DU-145 prostate
K-562 leukemia = system: K-562 leukemia
MALME-3M melanoma = system: MALME-3M melanoma
MDA-MB-231 breast = system: MDA-MB-231 breast
RXF 393 renal = system: RXF 393 renal
SF-268 CNS = system: SF-268 CNS
SF-295 CNS = system: SF-295 CNS
SF-539 CNS = system: SF-539 CNS
UACC-257 melanoma = system: UACC-257 melanoma
M14 melanoma = system: M14 melanoma
COLO 205 colon = system: COLO 205 colon

Measured: growth

CNCCCNCCCN1C(=O)c2ccc3c4c(ccc(c24)C1=O)C(=O)N(CCCNCc1ccccc1OC)C3=O
active: NCI-H23 lung -31% | NCI-H226 lung 8.88% | NCI-H322M lung 1.15% | HOP-62 NSCLC 7.81% | NCI-H460 lung -16.6% | HOP-92 NSCLC -32.1% | NCI-H522 lung -52.7% | A549/ATCC NSCLC 1.84% | DU-145 prostate -91.5% | K-562 leukemia 4.42% | MALME-3M melanoma -89.7% | MDA-MB-231 breast 7.69% | RXF 393 renal -11.5% | SF-268 CNS 4.85% | UACC-257 melanoma -80.7% | M14 melanoma 0.979%
inactive: 786-0 renal 10.4% | SF-295 CNS 25.3% | SF-539 CNS 24.3%

O=C(NNc1nc(N2CCCC2)nc(N2CCCC2)n1)c1ccccc1
inactive: NCI-H23 lung 99.3% | NCI-H226 lung 107% | NCI-H322M lung 94.9% | HOP-62 NSCLC 101% | NCI-H460 lung 117% | HOP-92 NSCLC 83.5% | NCI-H522 lung 94.2% | A549/ATCC NSCLC 104% | 786-0 renal 121% | COLO 205 colon 109% | DU-145 prostate 107% | MDA-MB-231 breast 100% | RXF 393 renal 116% | SF-268 CNS 106% | SF-295 CNS 128% | SF-539 CNS 113% | UACC-257 melanoma 96.6% | M14 melanoma 132%

CC1(C)Cc2c(cn(Cc3ccccc3)c2-c2ccccc2)-c2oncc21
inactive: NCI-H23 lung 96.7% | NCI-H226 lung 92.2% | NCI-H322M lung 126% | HOP-62 NSCLC 107% | NCI-H460 lung 113% | HOP-92 NSCLC 67.8% | NCI-H522 lung 90.1% | A549/ATCC NSCLC 86.2% | 786-0 renal 97.5% | COLO 205 colon 103% | DU-145 prostate 103% | K-562 leukemia 74.7% | MDA-MB-231 breast 104% | RXF 393 renal 98% | SF-268 CNS 107% | SF-295 CNS 99.5% | SF-539 CNS 107% | UACC-257 melanoma 101% | M14 melanoma 100%

Cc1cc(Cl)ccc1Nc1nc(C(F)(F)F)ccc1C(=O)N/N=C/c1ccccc1Cl
inactive: NCI-H23 lung 16.9% | A549/ATCC NSCLC 13.5% | DU-145 prostate 36.4% | K-562 leukemia 56.3% | MALME-3M melanoma 30% | RXF 393 renal 24.1% | SF-268 CNS 31.1%
active: NCI-H226 lung -12.4% | NCI-H322M lung 9.54% | HOP-62 NSCLC -6.31% | NCI-H460 lung 5.74% | HOP-92 NSCLC -1.9% | NCI-H522 lung -2.69% | 786-0 renal -40.1% | MDA-MB-231 breast -15.5% | SF-295 CNS 8.72% | SF-539 CNS 6.63% | UACC-257 melanoma 6.87% | M14 melanoma 9.99%

CN(C)c1ccc2c(c1)OC(N)=C(C#N)C2c1ccc2c(c1)CCO2 (stereo not given)
active: NCI-H460 lung 9.76% | NCI-H522 lung -6.52% | SF-295 CNS -3.28% | SF-539 CNS -0.663%
inactive: NCI-H23 lung 35.5% | NCI-H226 lung 48.9% | NCI-H322M lung 51.4% | HOP-62 NSCLC 36.3% | HOP-92 NSCLC 58.8% | A549/ATCC NSCLC 21.9% | 786-0 renal 34.8% | DU-145 prostate 26.7% | K-562 leukemia 17% | MALME-3M melanoma 87.5% | MDA-MB-231 breast 21.7% | RXF 393 renal 23.5% | SF-268 CNS 47.7% | UACC-257 melanoma 58% | M14 melanoma 10%

[O-]c1c[n+](-c2ccc(Cl)cc2)no1
inactive: NCI-H23 lung 106% | NCI-H226 lung 103% | NCI-H322M lung 94.1% | HOP-62 NSCLC 91.3% | NCI-H460 lung 101% | HOP-92 NSCLC 83.8% | NCI-H522 lung 122% | A549/ATCC NSCLC 108% | 786-0 renal 108% | DU-145 prostate 107% | K-562 leukemia 106% | MDA-MB-231 breast 80.1% | RXF 393 renal 116% | SF-268 CNS 100% | SF-295 CNS 112% | SF-539 CNS 119% | UACC-257 melanoma 104% | M14 melanoma 104%

Nc1cc(O)cc(O)c1
inactive: NCI-H23 lung 93.9% | NCI-H226 lung 107% | NCI-H322M lung 104% | HOP-62 NSCLC 88.1% | NCI-H460 lung 106% | HOP-92 NSCLC 93.4% | NCI-H522 lung 94% | A549/ATCC NSCLC 106% | 786-0 renal 93.9% | DU-145 prostate 103% | K-562 leukemia 99.5% | MALME-3M melanoma 97.5% | MDA-MB-231 breast 93.9% | RXF 393 renal 120% | SF-268 CNS 100% | SF-295 CNS 94.9% | SF-539 CNS 92.1% | UACC-257 melanoma 108% | M14 melanoma 100%

CCCCCCCCCCN=C(c1ccc(N(C)C)cc1)c1ccc(N(C)C)cc1
inactive: NCI-H23 lung 27.8% | NCI-H226 lung 57.6% | NCI-H322M lung 44.6% | HOP-62 NSCLC 29.4% | NCI-H460 lung 12.1% | HOP-92 NSCLC 47.9% | A549/ATCC NSCLC 30.5% | 786-0 renal 48.8% | DU-145 prostate 28.5% | K-562 leukemia 10.1% | MALME-3M melanoma 62% | MDA-MB-231 breast 49.5% | SF-268 CNS 57.5% | SF-295 CNS 14% | SF-539 CNS 10.9% | UACC-257 melanoma 28.3%
active: NCI-H522 lung 2.43% | RXF 393 renal 3.59% | M14 melanoma -18%
